Consider 1 compound from ChEMBL document CHEMBL2218924, “A broad activity screen in support of a chemogenomic map for kinase signalling research and drug discovery” (Biochem J, 2013).

Assay [1] deals with Tyrosine-protein kinase SYK (Homo sapiens) (UniProt P43405). The following applies: at 10 µM.
The target of assay [2] is T1, Mitogen-activated protein kinase kinase kinase 7 (Homo sapiens) (UniProt O43318).
T1 sequence (whole entry): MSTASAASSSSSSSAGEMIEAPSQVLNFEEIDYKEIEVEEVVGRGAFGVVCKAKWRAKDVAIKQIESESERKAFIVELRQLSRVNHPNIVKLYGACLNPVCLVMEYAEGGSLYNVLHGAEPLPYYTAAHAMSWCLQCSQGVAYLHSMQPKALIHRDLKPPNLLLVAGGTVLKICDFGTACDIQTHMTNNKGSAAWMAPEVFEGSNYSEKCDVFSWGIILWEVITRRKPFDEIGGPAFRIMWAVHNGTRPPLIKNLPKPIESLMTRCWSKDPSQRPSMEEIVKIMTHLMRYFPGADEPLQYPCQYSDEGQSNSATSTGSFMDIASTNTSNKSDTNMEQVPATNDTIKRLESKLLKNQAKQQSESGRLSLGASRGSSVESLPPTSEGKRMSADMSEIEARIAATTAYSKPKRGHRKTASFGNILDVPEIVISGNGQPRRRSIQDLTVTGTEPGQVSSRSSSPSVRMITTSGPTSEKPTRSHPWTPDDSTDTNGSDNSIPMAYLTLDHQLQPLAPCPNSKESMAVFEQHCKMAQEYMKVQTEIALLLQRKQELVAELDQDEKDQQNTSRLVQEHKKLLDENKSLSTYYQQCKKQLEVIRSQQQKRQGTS
Particulars: at 1 µM.

Assay [3] has as its target T1, Mitogen-activated protein kinase kinase kinase 7 (Homo sapiens). The following applies: at 10 µM.
In assay [4] the target is T2, Serine/threonine-protein kinase TAO1 (Homo sapiens) (UniProt Q7L7X3).
T2 sequence (whole entry): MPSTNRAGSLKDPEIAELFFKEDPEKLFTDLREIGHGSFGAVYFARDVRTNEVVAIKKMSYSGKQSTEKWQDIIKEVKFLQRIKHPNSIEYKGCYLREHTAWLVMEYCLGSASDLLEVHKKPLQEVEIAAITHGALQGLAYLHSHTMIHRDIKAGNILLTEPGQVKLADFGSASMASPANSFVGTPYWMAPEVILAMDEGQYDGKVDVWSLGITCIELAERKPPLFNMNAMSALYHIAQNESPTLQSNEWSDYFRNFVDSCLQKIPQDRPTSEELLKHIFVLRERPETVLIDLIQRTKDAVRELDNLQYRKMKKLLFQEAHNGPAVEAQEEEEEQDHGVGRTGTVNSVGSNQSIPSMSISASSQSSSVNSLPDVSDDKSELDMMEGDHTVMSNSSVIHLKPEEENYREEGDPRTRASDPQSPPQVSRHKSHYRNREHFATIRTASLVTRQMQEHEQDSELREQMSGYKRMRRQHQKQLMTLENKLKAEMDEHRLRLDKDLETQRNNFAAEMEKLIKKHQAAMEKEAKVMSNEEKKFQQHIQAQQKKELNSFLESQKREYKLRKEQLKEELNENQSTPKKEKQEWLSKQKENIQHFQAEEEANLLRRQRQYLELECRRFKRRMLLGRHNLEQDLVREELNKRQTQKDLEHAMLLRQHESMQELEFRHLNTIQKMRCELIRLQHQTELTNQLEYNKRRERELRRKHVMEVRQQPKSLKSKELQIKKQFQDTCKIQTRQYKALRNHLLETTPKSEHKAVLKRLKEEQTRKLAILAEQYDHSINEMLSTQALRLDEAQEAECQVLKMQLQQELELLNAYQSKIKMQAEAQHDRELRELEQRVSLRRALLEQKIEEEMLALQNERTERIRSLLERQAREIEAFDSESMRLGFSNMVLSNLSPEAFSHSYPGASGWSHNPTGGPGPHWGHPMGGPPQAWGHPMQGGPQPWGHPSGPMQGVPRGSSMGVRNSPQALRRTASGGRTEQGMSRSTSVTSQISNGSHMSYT
Particulars: at 1 µM.

Assay [5] deals with T2, Serine/threonine-protein kinase TAO1 (Homo sapiens). Particulars: at 10 µM.
In assay [6] the target is T3, Serine/threonine-protein kinase TAO2 (Homo sapiens) (UniProt Q9UL54).
T3 sequence (whole entry): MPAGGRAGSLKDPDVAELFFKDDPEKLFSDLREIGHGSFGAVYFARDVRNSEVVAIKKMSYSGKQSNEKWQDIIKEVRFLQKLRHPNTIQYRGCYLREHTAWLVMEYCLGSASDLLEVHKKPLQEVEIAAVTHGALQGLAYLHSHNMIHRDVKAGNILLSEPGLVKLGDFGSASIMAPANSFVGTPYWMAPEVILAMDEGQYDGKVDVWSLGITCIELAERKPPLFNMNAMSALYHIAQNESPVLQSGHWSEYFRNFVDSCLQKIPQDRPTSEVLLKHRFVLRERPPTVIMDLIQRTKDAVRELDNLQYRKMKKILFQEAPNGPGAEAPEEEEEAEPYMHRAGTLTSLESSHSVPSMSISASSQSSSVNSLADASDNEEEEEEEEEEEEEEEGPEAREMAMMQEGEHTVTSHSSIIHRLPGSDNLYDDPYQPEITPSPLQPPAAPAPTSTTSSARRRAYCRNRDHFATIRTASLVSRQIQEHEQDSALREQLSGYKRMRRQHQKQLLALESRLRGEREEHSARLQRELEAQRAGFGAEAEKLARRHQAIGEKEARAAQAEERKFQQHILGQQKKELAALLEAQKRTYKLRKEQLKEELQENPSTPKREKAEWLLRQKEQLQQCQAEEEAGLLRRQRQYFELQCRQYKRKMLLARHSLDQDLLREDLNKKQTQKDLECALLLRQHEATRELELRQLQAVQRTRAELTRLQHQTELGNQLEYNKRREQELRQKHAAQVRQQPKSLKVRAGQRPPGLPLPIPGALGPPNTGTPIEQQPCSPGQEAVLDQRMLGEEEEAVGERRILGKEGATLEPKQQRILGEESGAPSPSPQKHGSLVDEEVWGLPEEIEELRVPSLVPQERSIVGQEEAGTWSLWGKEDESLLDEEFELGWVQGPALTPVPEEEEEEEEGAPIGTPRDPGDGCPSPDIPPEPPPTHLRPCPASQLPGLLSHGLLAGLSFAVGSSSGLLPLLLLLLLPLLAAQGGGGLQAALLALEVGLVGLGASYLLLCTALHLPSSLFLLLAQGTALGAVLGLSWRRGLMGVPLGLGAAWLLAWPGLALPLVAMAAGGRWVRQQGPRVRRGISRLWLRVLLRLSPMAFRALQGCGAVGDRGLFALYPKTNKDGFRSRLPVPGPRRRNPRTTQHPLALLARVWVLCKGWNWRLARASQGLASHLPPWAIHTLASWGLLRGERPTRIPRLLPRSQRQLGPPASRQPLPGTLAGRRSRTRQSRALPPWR
The following applies: at 1 µM.

In assay [7] the target is T3, Serine/threonine-protein kinase TAO2 (Homo sapiens). The following applies: at 10 µM.
Assay [8] has as its target T4, Serine/threonine-protein kinase TAO3 (Homo sapiens) (UniProt Q9H2K8).
T4 sequence (whole entry): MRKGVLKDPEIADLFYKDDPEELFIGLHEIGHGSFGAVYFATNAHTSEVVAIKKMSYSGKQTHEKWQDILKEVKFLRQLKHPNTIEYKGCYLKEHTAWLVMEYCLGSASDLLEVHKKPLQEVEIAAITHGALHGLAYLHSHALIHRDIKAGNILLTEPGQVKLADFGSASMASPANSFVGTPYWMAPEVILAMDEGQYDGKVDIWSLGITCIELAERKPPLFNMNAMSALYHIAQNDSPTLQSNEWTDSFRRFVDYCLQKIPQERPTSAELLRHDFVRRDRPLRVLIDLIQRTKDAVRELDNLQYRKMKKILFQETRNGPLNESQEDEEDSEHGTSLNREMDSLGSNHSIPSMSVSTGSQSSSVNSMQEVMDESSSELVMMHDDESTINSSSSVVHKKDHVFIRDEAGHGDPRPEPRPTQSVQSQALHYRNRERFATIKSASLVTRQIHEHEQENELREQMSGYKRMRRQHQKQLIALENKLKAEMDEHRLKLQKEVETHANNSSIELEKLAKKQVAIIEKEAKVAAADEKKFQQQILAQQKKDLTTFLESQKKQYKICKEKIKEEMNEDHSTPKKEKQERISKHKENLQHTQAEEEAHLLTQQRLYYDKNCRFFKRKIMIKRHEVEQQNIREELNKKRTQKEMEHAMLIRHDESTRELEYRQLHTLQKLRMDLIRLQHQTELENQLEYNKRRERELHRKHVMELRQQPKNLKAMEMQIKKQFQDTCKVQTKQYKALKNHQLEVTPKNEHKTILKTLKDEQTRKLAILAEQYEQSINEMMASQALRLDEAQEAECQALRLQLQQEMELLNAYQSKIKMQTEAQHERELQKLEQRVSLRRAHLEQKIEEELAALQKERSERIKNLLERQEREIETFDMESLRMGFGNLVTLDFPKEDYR
Particulars: at 1 µM.

The target of assay [9] is T4, Serine/threonine-protein kinase TAO3 (Homo sapiens). The following applies: at 10 µM.
Assay [10] has as its target T5, Serine/threonine-protein kinase TBK1 (Homo sapiens) (UniProt Q9UHD2).
T5 sequence (whole entry): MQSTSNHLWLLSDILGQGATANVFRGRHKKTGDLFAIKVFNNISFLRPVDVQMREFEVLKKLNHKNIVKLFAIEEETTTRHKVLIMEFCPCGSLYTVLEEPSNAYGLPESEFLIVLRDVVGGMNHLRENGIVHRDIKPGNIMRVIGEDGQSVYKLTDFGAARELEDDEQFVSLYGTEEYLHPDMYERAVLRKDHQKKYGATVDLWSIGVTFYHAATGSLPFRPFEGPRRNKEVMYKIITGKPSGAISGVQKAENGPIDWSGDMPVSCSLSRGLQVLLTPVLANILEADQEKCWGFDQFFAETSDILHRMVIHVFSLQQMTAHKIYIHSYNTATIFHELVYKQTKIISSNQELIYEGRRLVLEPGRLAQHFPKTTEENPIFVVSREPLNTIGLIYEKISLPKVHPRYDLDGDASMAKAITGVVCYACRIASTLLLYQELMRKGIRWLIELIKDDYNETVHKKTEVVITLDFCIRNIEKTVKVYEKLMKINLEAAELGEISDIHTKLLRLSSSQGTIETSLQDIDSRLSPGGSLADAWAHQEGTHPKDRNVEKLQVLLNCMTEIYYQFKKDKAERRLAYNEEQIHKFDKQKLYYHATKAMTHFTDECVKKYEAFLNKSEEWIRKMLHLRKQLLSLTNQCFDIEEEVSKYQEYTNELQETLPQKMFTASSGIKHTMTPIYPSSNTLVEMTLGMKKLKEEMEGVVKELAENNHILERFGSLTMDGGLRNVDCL
The following applies: at 1 µM.

Take `Cc1ccc(S(=O)(=O)/C=C/C#N)cc1`: the residual activity was 109% in assay [1]; 96% in assay [2]; 88% in assay [3]; 94% in assay [4]; 87% in assay [5]; 88% in [6]. The residual activity in [7] was 109%; in assay [8], 92%; in [9] it was 98%; in assay [10], 87%.
